# Measurements as given in ChEMBL document CHEMBL4513141, “CO-ADD screening of NIH (USA) - Clinical Collection” (2021).
# Measured potencies and affinities stand elsewhere.
# What was measured:
# [1] = tested on: Klebsiella pneumoniae; settings: Concentration 20 uM; ASSAY_TEST Inhibition of Bacterial Growth; detection method Absorption (OD600); MEDIA CAMHB; plate type 384well; NBS; CORNING #3640; time 18 hr
# [2] = tested on: Candida albicans; settings: 20 µM
# [3] = tested on: Cryptococcus neoformans; settings: Concentration 20 uM; ASSAY_TEST Inhibition of Fungal Growth; detection method Resazurin; Absorption (OD600-OD570); plate type 384well; NBS; CORNING #3640
SMILES,Inhibition [1],Inhibition [2],Inhibition [3]
COc1cc([C@@H]2c3cc4c(cc3[C@H](O)[C@H]3COC(=O)[C@H]23)OCO4)cc(OC)c1OC [PODOFILOX],15.68%,0.66%,-1.83%
CN1[C@@H](CC(=O)c2ccccc2)CCC[C@H]1C[C@H](O)c1ccccc1.Cl [LOBELINE HYDROCHLORIDE],19.91%,2.98%,-5.47%
Cl.c1ccc2c(CC3=NCCN3)cccc2c1 [NAPHAZOLINE HYDROCHLORIDE],13.63%,3.38%,-4.12%
